Compound activity from PubChem.
Hits are enriched below; roughly 1.3% of the tested compounds scored in any of these assays.
TRPV1 potentiator – HTS Assay for Compounds that Act as Potentiators of the Vanilloid Receptor 1; Transient receptor potential cation channel subfamily V member 1 (Homo sapiens), Q8NER1; TRPV1-expressing cells, Fluo-8 calcium influx, capsaicin EC20 potentiation; potentiation, % at 8.33 µM; 320,000 tested, 0.02% active; AID 540277, 2011; in the data active means potentiation above about 80%; inconclusive means between about 30% and that limit; further: 0% is about no effect
Target sequence (Q8NER1 whole entry, looked up): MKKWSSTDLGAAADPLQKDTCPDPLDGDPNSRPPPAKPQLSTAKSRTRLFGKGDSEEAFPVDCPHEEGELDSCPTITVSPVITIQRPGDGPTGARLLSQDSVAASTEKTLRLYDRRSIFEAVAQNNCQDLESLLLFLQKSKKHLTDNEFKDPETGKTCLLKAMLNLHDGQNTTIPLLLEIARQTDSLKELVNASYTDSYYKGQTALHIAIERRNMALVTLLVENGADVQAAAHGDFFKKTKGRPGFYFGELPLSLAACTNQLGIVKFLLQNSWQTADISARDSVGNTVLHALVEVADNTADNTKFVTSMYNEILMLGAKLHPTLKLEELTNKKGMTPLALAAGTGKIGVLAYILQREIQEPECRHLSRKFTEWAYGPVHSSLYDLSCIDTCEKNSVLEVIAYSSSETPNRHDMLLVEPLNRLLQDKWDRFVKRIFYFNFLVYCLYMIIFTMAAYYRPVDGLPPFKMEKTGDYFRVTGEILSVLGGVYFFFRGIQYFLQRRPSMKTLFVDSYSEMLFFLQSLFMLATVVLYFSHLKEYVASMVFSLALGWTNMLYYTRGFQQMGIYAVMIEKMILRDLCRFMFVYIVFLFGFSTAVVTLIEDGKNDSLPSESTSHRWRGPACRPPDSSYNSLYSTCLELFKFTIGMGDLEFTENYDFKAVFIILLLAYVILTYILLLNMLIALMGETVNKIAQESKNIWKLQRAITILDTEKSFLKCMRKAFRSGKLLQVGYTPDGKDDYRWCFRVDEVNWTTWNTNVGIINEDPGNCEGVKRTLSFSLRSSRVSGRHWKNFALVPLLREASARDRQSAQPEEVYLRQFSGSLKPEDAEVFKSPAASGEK
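Fluo-8 calcium influx in TRPV1-expressing cells, kinetic read (ex 480/em 520 nm). Compound added and read 3 min for agonist activity, followed by capsaicin at EC20 final and 2 min further read for enhancement.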
MBNL1-CUG inh – qHTS Assay for Inhibitors of MBNL1-poly(CUG) RNA binding | Muscleblind-like protein 1 (Homo sapiens), Q9NR56 | TR-FRET MBNL1-His/biotin-(CUG)12 binding, 665/545 ratio | Potency, µM (top dose mostly 57.5 µM), without a hit: top-dose activity change, negative = inhibition, actives largely listed as inhibitors | 280,000 tested, 0.036% active | AID 2675, 2010; active means well fitted inhibition curve with a large enough effect in the signal ratio, with a control signal flat, not every such curve was filed as active; inconclusive means small, poorly fitted or top-dose-only effect, or effect the other way, or a change in a side signal; inactive means no such curve, though single readings can be large or run the other way; the % refers to the signal ratio; further: potency means the concentration at half of the fitted maximal effect; on the % scale 0 is the no-effect control and ±100 the full control effect
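TR-FRET readout: Ex 340 nm, 665/545 nm emission ratio, normalized to buffer-only (basal) and MBNL1-(CUG)12 controls. Complex of MBNL1-His with Biotin-(CUG)12, compounds 92 nM–58 uM, incubated 60 min at room temperature.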
KCNH2 3.1 inh – qHTS for Inhibitors of KCHN2 3.1: Mutant qHTS | 340,000 tested, 0.95% active | AID 720553, 2013 | activity change, % (tested at about 1.8 µM) | U2OS KCNH2 3.1, thallium flux FluxOr; stronger effect = lower value;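 active means maximum activity change below -70%; inconclusive means maximum activity change from -70% to -50%; inactive means maximum activity change above -50%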;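 further: thallium influx rate constant from kinetic fluorescence after stimulation buffer; on the % scale 0 is the no-effect control and ±100 the full control effect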
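Thallium flux via FluxOr fluorescence (Red40 quencher, 45 min loading) in U2OS cells virally expressing the KCNH2 3.1 isoform (1.77 x 10^8 /mL virus, overnight at 37 C). Rate constants from 2-min kinetic reads post-stimulation, normalised to positive and negative controls.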
TRPV1 agonist – HTS Assay for Compounds that Act as Agonists of the Vanilloid Receptor 1; TRPV1-expressing cells, Fluo-8 calcium influx, agonist mode; activation, % at 8.33 µM; 320,000 tested, 0.19% active; in the data active means activation above about 80%; inconclusive means between about 30% and that limit; further: 0% is about no effect
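TRPV1-expressing cells were cultured overnight at 35.5C and loaded with Fluo-8 calcium dye for 40 to 90 min at room temperature. After a 10 s baseline, compound was added and calcium influx was read kinetically for 3 min (ex 480/em 520 nm).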
KCNH2 WT inh – qHTS for Inhibitors of KCHN2 3.1: Wildtype qHTS. Voltage-gated inwardly rectifying potassium channel KCNH2 (Homo sapiens), Q12809. U2OS, BacMam KCNH2, thallium flux FluxOr; stronger effect = lower value. activity change, % at 1.84 µM. 340,000 tested, 0.37% active. AID 720551, 2013;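 active means maximum activity change below -70%; inconclusive means maximum activity change between -70% and -50%; inactive means maximum activity change above -50%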; further: on the % scale 0 is the no-effect control and ±100 the full control effect
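U2OS cells transduced with wild-type KCNH2 virus are loaded with FluxOr dye for 45 min, and thallium flux is measured in kinetic reads before and after stimulation buffer. Rate constants are normalized to DMSO controls.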
* marks the source's active call; other numbers are inactive results.

What do the screens show for `O=[N+]([O-])c1ccc(SCc2ccncc2)nc1`?
TRPV1 potentiator: 28.9; MBNL1-CUG inh: inconclusive; KCNH2 3.1 inh: 3.1; TRPV1 agonist: 0.6; KCNH2 WT inh: -4.5

What do the screens show for `Cc1ccc(C(=O)C(c2ccccc2)N2Cc3ccccc3C2=N)cc1` (configuration not stated)?
TRPV1 potentiator: -1.1; MBNL1-CUG inh: 1.8%; KCNH2 3.1 inh: -72.9*; TRPV1 agonist: inconclusive; KCNH2 WT inh: -4.6

What do the screens show for `COc1ccccc1CNC(=O)Cn1nnnc1CN(C)C(C)C`?
TRPV1 potentiator: 2.7; MBNL1-CUG inh: -4.9%; KCNH2 3.1 inh: 14.7; TRPV1 agonist: 1.5; KCNH2 WT inh: 1.5

How did COc1ccc(OC)c(NC(=O)c2ccc(CSc3nnc(C)s3)cc2)c1 do in these assays?
TRPV1 potentiator: 14.0; MBNL1-CUG inh: -15.5%; KCNH2 3.1 inh: -14.0; TRPV1 agonist: 22.3; KCNH2 WT inh: 0.1

How did CCCCCCSc1ccc(-c2nc3ccc(C)cn3c2NCc2ccccc2)cc1 do in these assays?
TRPV1 potentiator: inconclusive; KCNH2 3.1 inh: -15.8; TRPV1 agonist: inconclusive; KCNH2 WT inh: 10.3

How did CCOC(=O)c1ccc(NC(=O)N2CCN(c3ccccn3)CC2)cc1 do in these assays?
TRPV1 potentiator: -11.6; MBNL1-CUG inh: -5.0%; KCNH2 3.1 inh: 2.6; TRPV1 agonist: -0.8; KCNH2 WT inh: 8.8

Results for O=C(c1cc2ccccc2oc1=O)N1CCN(c2ccc(N3CCOCC3)nn2)CC1 ?
TRPV1 potentiator: -4.7; MBNL1-CUG inh: 29.3%; KCNH2 3.1 inh: -88.3*; TRPV1 agonist: 1.3; KCNH2 WT inh: -9.6

How did CCCC(C)C(=O)Nc1nnc(C)s1 (configuration not stated) do in these assays?
TRPV1 potentiator: 0.2; MBNL1-CUG inh: 6.3%; KCNH2 3.1 inh: 0.2; TRPV1 agonist: -4.5; KCNH2 WT inh: 0.5

What do the screens show for `CC1CCCN(C(=O)COc2ccc(Nc3ccccc3)cc2)C1` (configuration not stated)?
TRPV1 potentiator: -19.1; MBNL1-CUG inh: -1.5%; KCNH2 3.1 inh: -1.0; TRPV1 agonist: 8.1; KCNH2 WT inh: -2.1

What do the screens show for `Cc1cc(F)c(F)c(C(=O)N2CCC(C)CC2)c1Cl`?
TRPV1 potentiator: 8.2; MBNL1-CUG inh: -3.6%; KCNH2 3.1 inh: -135.0*; TRPV1 agonist: -2.8; KCNH2 WT inh: 1.4

What do the screens show for `CCN(Cc1ccccc1)C(=O)CC(=O)N(CC)Cc1ccccc1`?
TRPV1 potentiator: -3.3; MBNL1-CUG inh: -5.8%; KCNH2 3.1 inh: 11.5; TRPV1 agonist: -0.3; KCNH2 WT inh: -8.0

What do the screens show for `CCC(=O)N1CC2(CC(c3cccc(NC(=O)COc4ccc(Cl)cc4)c3)=NO2)C[C@@H]1C(N)=O` (some centres not stated)?
TRPV1 potentiator: -3.0; MBNL1-CUG inh: 0.8%; TRPV1 agonist: 0.9

Results for O=C(Nc1ccc(CN2CCOCC2)cc1)c1ccc(-c2cc(Cl)ccc2Cl)o1 ?
TRPV1 potentiator: -15.0; MBNL1-CUG inh: 10.8%; KCNH2 3.1 inh: -75.8*; TRPV1 agonist: 20.9; KCNH2 WT inh: 7.5

Results for CC(=O)c1ccc(NC(=O)C2(c3ccccc3)CCOCC2)cc1 ?
TRPV1 potentiator: 1.7; MBNL1-CUG inh: 6.6%; KCNH2 3.1 inh: -108.5*; TRPV1 agonist: -3.3; KCNH2 WT inh: 0.3

How did C/C=C\C(=O)Nc1cccc(C2=NOC3(C2)C[C@@H](C(N)=O)N(C(=O)CCCCC)C3)c1 (some centres not stated) do in these assays?
TRPV1 potentiator: inconclusive; MBNL1-CUG inh: 10.1%; KCNH2 3.1 inh: 5.7; TRPV1 agonist: 2.0; KCNH2 WT inh: -84.6*

What do the screens show for `Cc1ccc2oc(=O)n(CC(=O)N3CCOCC3)c2c1`?
TRPV1 potentiator: -12.3; MBNL1-CUG inh: -10.1%; KCNH2 3.1 inh: -8.4; TRPV1 agonist: 0.3; KCNH2 WT inh: -142.0*

How did O=C(CCc1nc2ccccc2[nH]1)NCc1ccc2c(c1)OCO2 do in these assays?
TRPV1 potentiator: 12.8; MBNL1-CUG inh: -43.0%; KCNH2 3.1 inh: -2.7; TRPV1 agonist: 0.5; KCNH2 WT inh: -12.9

What do the screens show for `C(#Cc1ccccc1)C[N+]1(CC#Cc2cccc3ccccc23)CCCC1`?
TRPV1 potentiator: -5.5; MBNL1-CUG inh: 25.6%; KCNH2 3.1 inh: -79.6*; TRPV1 agonist: -3.5; KCNH2 WT inh: -15.4

What do the screens show for `CC(C)(C)NCC(O)(c1ccc(Cl)cc1)c1ccc(Cl)cc1`?
TRPV1 potentiator: 0.2; KCNH2 3.1 inh: 2.4; TRPV1 agonist: 5.0; KCNH2 WT inh: -8.8

Results for Cc1cc2cc(CN(Cc3ccc4c(c3)OCO4)Cc3nnnn3C3CCCC3)c(=O)[nH]c2cc1C ?
TRPV1 potentiator: 25.2; MBNL1-CUG inh: -1.5%; KCNH2 3.1 inh: -10.6; TRPV1 agonist: -0.1; KCNH2 WT inh: 1.5

How did CCOC(=O)C1(CCCc2ccccc2)CCN(C2CCSCC2)CC1 do in these assays?
TRPV1 potentiator: -3.7; MBNL1-CUG inh: 16.0%; KCNH2 3.1 inh: -107.4*; TRPV1 agonist: 11.2; KCNH2 WT inh: -125.6*

Results for O=C(NCCCn1ccnc1)c1ccc(N2CCCCC2)c([N+](=O)[O-])c1 ?
TRPV1 potentiator: -8.0; KCNH2 3.1 inh: -39.6; TRPV1 agonist: inconclusive; KCNH2 WT inh: 13.6

What do the screens show for `Cc1ccc(C(=O)c2c3ccc(C(F)(F)F)cc3[n+]([O-])n2CCC(N)=O)cc1`?
TRPV1 potentiator: -13.3; MBNL1-CUG inh: 9.8%; KCNH2 3.1 inh: 24.2; TRPV1 agonist: 7.6; KCNH2 WT inh: 1.4

How did CCOc1ccc(S(=O)(=O)N2CCCC(C(=O)NCC3CCCO3)C2)cc1 (configuration not stated) do in these assays?
TRPV1 potentiator: -6.5; MBNL1-CUG inh: -3.0%; KCNH2 3.1 inh: 3.3; TRPV1 agonist: 1.0; KCNH2 WT inh: -4.6

How did CC(=O)c1ccccc1NC(=O)COC(=O)c1cc2ccccc2[nH]1 do in these assays?
TRPV1 potentiator: 5.5; KCNH2 3.1 inh: 14.8; TRPV1 agonist: 2.7; KCNH2 WT inh: -9.1

How did CCCCNc1c(-c2ccc(SC3CCCCC3)c(OC)c2)nc2ccc(C)cn12 do in these assays?
KCNH2 3.1 inh: -72.3*; KCNH2 WT inh: 8.3

What do the screens show for `O=C(CNc1cccc(C(F)(F)F)c1)N/N=C/C1CCCCC1`?
TRPV1 potentiator: -30.3; KCNH2 3.1 inh: -20.6; TRPV1 agonist: 97.1*; KCNH2 WT inh: -3.5
